Assay outcomes as filed in PubChem BioAssay.
Only some compounds are listed: those with a hit (about 10% of all), similar ones and a draw of the others.
SW480 rerep – A quantitative high throughput screen for small molecules that induce DNA re-replication in SW480 colon adenocarcinoma cells; Potency, µM (titrated, usually from 46.1 µM), for inactives: top-dose re-replication activation, usual class: activators; SW480 DNA re-replication, Hoechst DNA content imaging, 48 h; 340,000 tested, 1.8% active; AID 624297, 2012; also: % of control where 0% means no effect; nearly all actives have a fitted effect of over 55% in size
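Per well, 250 cells were exposed to pinned compound for 48 hr. Nuclear DNA was visualised with Hoechst (40 min, 37 C) and total object intensity recorded by fluorescence scanning.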
KB-3-1 tox – qHTS assay for MDR1-selective chemotherapeutics: Primary screen using the parental adenocarcinoma cell KB-3-1; KB-3-1 viability, CellTiter-Glo ATP luminescence, 72 h; Potency, µM (titrated, usually from 46.1 µM), hits mostly cytotoxic; 400,000 tested, 1.4% active; AID 1347075, 2019; also: % is scaled to controls: 0 for no effect and ±100 for the full control effect; nearly all actives have a fitted effect of over 60% in size
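KB-3-1 parental drug-naive adenocarcinoma cells in DMEM/10% FBS, incubated 72 h at 37 C with pin-transferred compounds across a concentration series. Viability by CellTiter-Glo luminescence; concentration-response curves fitted after normalization.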
KB-V1 cytotox – qHTS assay for MDR1-selective chemotherapeutics: Primary screen using the drug-selected MDR subline cells KB-V1 | KB-V1 MDR cells viability, CellTiter-Glo, 72 h | Potency, µM (highest dose often 46.1 µM), most hits filed as cytotoxic | 400,000 tested, 3.4% active | AID 1347076, 2019; also: % is scaled to controls: 0 for no effect and ±100 for the full control effect; nearly all actives have a fitted effect of over 60% in size
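Cytotoxicity toward P-gp-expressing KB-V1 cells was determined as loss of CellTiter-Glo luminescence after 72 h at 37 degrees C. Compounds were tested in quantitative HTS format across a concentration range, with curves fitted to normalized data.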
MCF10A rerep – A quantitative high throughput screen for small molecules that induce DNA re-replication in MCF 10a normal breast cells | MCF 10A DNA re-replication, Hoechst nuclear intensity, 48 h | Potency, µM (series often up to 46.1 µM), inactives show at the highest dose activity, positive = re-replication, usual class: activators | 350,000 tested, 2.9% active; also: % of control where 0% means no effect; nearly all actives have a fitted effect of over 50% in size
VP16 counter – VP16 counterscreen qHTS for inhibitors of ROR gamma transcriptional activity | Drosophila S2 Gal4-VP16 UAS-luciferase, luminescence, 20 h | Potency, µM (highest dose often 53.6 µM), inactives show top-dose activity, negative = inhibition, hits mostly inhibitors | 310,000 tested, 3.5% active;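 also: Gal4-VP16 expression switched on by copper sulfate through the metallothionein promoter; % is scaled to controls: 0 for no effect and ±100 for the full control effect; nearly all actives have a fitted effect of over 50% in size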
RORgamma inh – qHTS for inhibitors of ROR gamma transcriptional activity; Nuclear receptor ROR-gamma (Mus musculus), P51450; Drosophila S2 Gal4-RORgamma UAS-luciferase reporter, 20 h; Potency, µM (titrated, usually from 53.6 µM), without a hit: top-dose activity change, negative = inhibition, usual class: inhibitors; 310,000 tested, 5.4% active; AID 2551, 2010; also: % is scaled to controls: 0 for no effect and ±100 for the full control effect; nearly all actives have a fitted effect of over 60% in size
Target sequence (P51450 whole entry, looked up, the tested form may be a part): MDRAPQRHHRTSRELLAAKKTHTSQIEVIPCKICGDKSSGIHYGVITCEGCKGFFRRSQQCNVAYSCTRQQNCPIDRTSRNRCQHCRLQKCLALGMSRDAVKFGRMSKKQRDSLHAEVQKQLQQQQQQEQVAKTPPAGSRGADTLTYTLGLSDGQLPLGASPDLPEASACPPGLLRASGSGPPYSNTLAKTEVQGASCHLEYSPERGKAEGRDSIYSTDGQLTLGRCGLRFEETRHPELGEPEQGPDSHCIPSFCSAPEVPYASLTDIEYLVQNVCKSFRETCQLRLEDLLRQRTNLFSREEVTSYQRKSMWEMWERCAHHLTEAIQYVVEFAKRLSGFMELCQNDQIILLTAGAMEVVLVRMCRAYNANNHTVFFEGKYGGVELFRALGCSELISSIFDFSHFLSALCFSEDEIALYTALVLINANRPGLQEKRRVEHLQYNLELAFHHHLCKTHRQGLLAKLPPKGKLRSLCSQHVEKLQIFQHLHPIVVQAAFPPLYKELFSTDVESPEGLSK
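Using a luciferase readout, inhibitors were identified by reduced reporter activity in Drosophila cells coexpressing a copper-inducible Gal4–ROR gamma fusion and UAS-driven Photinus luciferase, incubated 20 hr after 700 uM copper sulfate.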
An asterisk follows results filed as active; i = inactive; ? = inconclusive; nt = not tested or not shown; ! = a repeat was not active; [ ] = another dose, or the depositor's remark. Calls follow the shape of the dose curve; as a rule, active = well fitted curve in the direction sought with a large enough effect; inconclusive = small, poorly fitted or top-dose-only effect, or another doubt; inactive = no such curve, though single readings can be large; an effect the other way counts as inactive or inconclusive. Potency is read from the fitted curve at half-maximal effect.

SMILES | SW480 rerep | KB-3-1 tox | KB-V1 cytotox | MCF10A rerep | VP16 counter | RORgamma inh
CC(=O)Oc1c2c(c(CC=C(C)C)c3c1C(=O)C1=CC4CC5C(C)(C)OC(C/C=C(\C)C(=O)O)(C4=O)[C@]15O3)OC(C)(CCC=C(C)C)C=C2 (stereo partly drawn) | nt | nt | nt | nt | ? | 3.5µM*
C[C@]12CC[C@@H]3c4cc(O)c(O)cc4CC[C@H]3[C@@H]1CC[C@@H]2O | ? | 6.5µM* | 13µM* | 26µM* | ? | 13µM*
COC1(C)CC(c2ccccc2)c2c(c3ccccc3oc2=O)O1 (stereo not drawn) | nt | nt | nt | nt | -3% | 26%
O=C(N/N=C/c1c(O)n(CCC2=CCCCC2)c(=O)[nH]c1=O)c1ccccc1 | ? | i | ? | 19% | ? | 11µM*
COc1ccc(Oc2cc(NC(=O)c3nn(C)cc3[N+](=O)[O-])cc([N+](=O)[O-])c2)cc1 | ? | 21µM* | ? | 2.1µM* | -1% | 8%
C=CCC1(C(C)CCC)C(=O)N=C(S)NC1=O (stereo not drawn) | -1% | nt | nt | -1% | -4% | 10µM*
CC(=O)O[C@@]12CO[C@@H]1C[C@H](O)[C@@]1(C)C(=O)[C@H](O)C3=C(C)[C@@H](OC(=O)[C@H](O)[C@@H](NC(=O)c4ccccc4)c4ccccc4)C[C@@](O)([C@@H](OC(=O)c4ccccc4)C12)C3(C)C (stereo partly drawn) | 2.6µM* | 0.0073µM* | 8.2µM* | ? | ? | ?
CC(C)(O)C1C2OC(=O)C1[C@]1(O)C[C@H]3O[C@]34C(=O)O[C@H]2[C@]14C (stereo partly drawn) (tested in a mixture with another compound) | -1% | nt | nt | 4% | -3% | 16%
C[C@H](CO)N1C[C@H](C)[C@@H](CN(C)Cc2ccc(-c3ccccc3)cc2)Oc2c(NC(=O)c3ccncc3)cccc2C1=O | 18% | ? | i | ? | nt | nt
CCCCn1c(=O)c(C(=O)Nc2ccccc2)c(O)c2ccccc21 | 1% | i | 13µM* | -2% | -5% | -4%
CCOC(OCC)P(=O)(O)CCCN | nt | nt | nt | nt | 7% | 12%
COc1cc2c(c(OC)c1OC)-c1ccc(O)c(=O)cc1C(NC(C)=O)CC2 (stereo not drawn) | ? | 0.0082µM* | ? | ? | -2% | -8%
COC(=O)C1CN(C#N)N(c2ccc(Cl)cc2)C12c1ccccc1-c1ccccc12 (stereo not drawn) | 3.3µM* | 5.2µM* | 12µM* | 7.1µM* | 0.79µM* | 0.56µM*
CC1(C)C(C(=O)N2CCN(c3ccc(Cl)cc3)CC2)C1(C)C | 8% | i | i | 15% | -11% | 19%
ClC(Br)Br | nt | nt | nt | nt | 2% | 2%
CC(O)C1C=CC=CC(=O)OC2CC3OC4C5OC5(C)C(O)CC4(COC(=O)C(O)C(C)CCO1)C2(C)C31CO1 (stereo not drawn) | 1.8µM* | 0.21µM* | ? | ? | nt | nt
Cc1ccc(S(=O)(=O)CC(C)(O)C(=O)Nc2cccc(C(F)(F)F)c2)cc1 (stereo not drawn) | 4% | i | i | -8% | -3% | 19%
O=C(O)CCCC[C@@H]1SC[C@@H]2NC(=O)N[C@@H]21 | 3% | i | i | -4% | nt | nt
CCCCn1c(O)c(/C(CC)=N/N2CCCCC2c2cccnc2)c(=O)[nH]c1=S (stereo not drawn) | 16% | i | i | ? | ? | ?
CCOP(=O)(OCC)c1nc(-c2ccc(F)cc2)oc1NCc1ccccc1 | -18% | i | i | 4.1µM* | 0% | 23%
C=Cn1ccnc1P(=S)(c1nccn1C=C)c1nccn1C=C | -4% | i | i | 4% | 9% | -38%
O=C(Nc1ccc(F)cc1)OC1CN2CCC1CC2 (stereo not drawn) | 11% | i | i | 8.2µM* | 1% | -15%
Clc1c(Cl)c(Cl)c(Cl)c(Cl)c1Cl | nt | nt | nt | nt | 1% | 5%
COc1ccccc1CCNC1CCCCCC1 | 1% | i | ? | 4% | 0% | -11%
CNC(=O)COC(=O)c1ccc(-c2nc3ccccc3s2)s1 | 0% | ? | ? | -8% | 0.32µM* | 0.5µM*
SMILES | SW480 rerep | KB-3-1 tox | KB-V1 cytotox | MCF10A rerep | VP16 counter | RORgamma inh
CC(=O)N(C1=NCCCS1)c1ccccc1Cl | -14% | i | i | 0.58µM* | -2%[10 µM] | 4%
O[N+]1=CC=CCC1=S.On1ccccc1=S.[Zn] | nt | nt | nt | nt | 0.5µM* | 0.32µM*
Cc1ccc2c(Cl)cc(Cl)c(O)c2n1 | 10µM* | i | i | 21µM* | 0.89µM*! | 0.56µM*!
COC(=O)c1c(N)n(Cc2ccc(OC)cc2)c2nc3ccccc3nc12 | ? | i | i | 2% | ? | -28%
CC(C)(C)n1ncc2c(=O)n(Cc3cccc(Cn4cnc5c(cnn5C(C)(C)C)c4=O)c3F)cnc21 | 3%[9.22 µM] | ? | ? | -12% | nt | nt
CC12CCC(O)CC1CCC1C2CCC2(C)C(C3=CC(=O)OC3)C(O)CC12O (stereo not drawn) | 23µM* | ? | 4.1µM* | 2.1µM* | nt | nt
CC1(C)C[C@H]2C=C(C=O)[C@]3(C=O)C[C@]3(C)[C@H]2C1 | 9.2µM* | ? | i | 2.1µM* | 1.1µM* | 1.4µM*
COc1ccc(CC2C(=O)NC(C)C(=O)N(C)C3C(=O)N(C)C(Cc4ccc(O)c(c4)Oc4ccc(cc4)C3O)C(=O)NC(C)C(=O)NC(C)C(=O)N2C)cc1 (stereo not drawn) | ? | 0.16µM* | i | 0.26µM* | nt | nt
O=C(O)c1ccccc1NS(=O)(=O)c1cccc(N=Nc2c(O)[nH]c(=S)[nH]c2=O)c1 | -26% | i | i | -14% | nt | nt
CCn1ccnc1CN1CCCC(C(=O)c2ccc(OC)cc2OC)C1 (stereo not drawn) | -5% | i | ? | 7% | 6.3µM* | 3.5µM*
Cc1cc(C)cc(C(=O)OC2C[C@H]3CC[C@@H](C2)N3C)c1 (stereo partly drawn) | nt | nt | nt | nt | 3% | -9%
CCCCn1c(O)c(C(C)=NCCc2c[nH]c3ccccc23)c(=O)[nH]c1=O | -12% | i | i | -1% | ? | 10%
CCOP(=O)(/C(C#N)=C(\C)O)c1ccccc1 (stereo not drawn) | -82% | i | i | -2% | -7% | 8%
O=C1CC2OCC=C3CN4CC[C@]56c7ccccc7N1[C@H]5[C@H]2C3C[C@H]46 (stereo partly drawn) | nt | nt | nt | nt | -1% | 4%
COc1ccc(C)cc1NC(=O)N(Cc1ccc2c(c1)OCO2)C1CCN(Cc2ccccc2)CC1 | nt | i | i | nt | nt | nt
CC1=CC2OC3CC4OC(=O)C=CC=CC(=O)OCCC(C)C(O)C(=O)OCC2(CC1)C4(C)C31CO1 (stereo not drawn) | ? | 0.037µM* | 0.1µM* | 12% | nt | nt
NC(=O)c1ccc(N=Cc2c(O)n(Cc3ccco3)c(=O)[nH]c2=O)cc1 | 3% | i | i | 1% | -2% | 17%
CCCCC(=O)N/N=C/c1c(O)n(CCc2ccccc2)c(=O)[nH]c1=O | ? | i | ? | 5% | -10% | 10µM*
Cc1cc(N2CCCC2)ccc1C=C(C#N)C#N | -14% | i | i | 0% | 4%[10 µM] | 10%
c1ccc2c(CCNC3CCCCC3)c[nH]c2c1 | 21µM* | i | i | -12% | 2% | 0%
